Experimental data reported in PubChem BioAssay (Tox21).
Results filed as inconclusive are left out. Active and inactive are the calls of the source. The call rests on the fitted dose curve; in most records, active means well fitted cell-killing curve with a large enough effect in the repeat runs; inconclusive means weak or mixed curves; inactive means flat fitted curve, though single readings scatter.

experiment: qHTS assay to identify small molecule antagonists of the TGF-beta/Smad signaling pathway - cell viability counter screen (AID 1346824); conditions: SBE-bla HEK293T viability, CellTiter-Glo luminescence; series mostly up to 76.8 µM; viability change, negative = cytotoxic: at the top concentration; further: nearly all actives have a fitted effect of over 50% in size
Source text: U.S. Tox21 Program National Center for Advancing Translational Sciences [NCATS] NIH Chemical Genomics Center [NCGC] U.S. Environmental Protection Agency [EPA] National Institutes of Environmental Health Sciences [NIEHS] National Toxicology Program [NTP] U.S. Food and Drug Administration [FDA] Tox21 Assay Overview: Transforming growth factor beta (TGF-beta) superfamily consists of a large number of structurally related dimeric proteins that act as hormones or local mediators in regulating a wide range of biological functions. This superfamily includes TGF-betas themselves, the bone morphogenetic proteins (BMPs) and the activins. These ligands induce oligomerization of serine/threonine receptor kinases and phosphorylate the cytoplasmic signaling molecules of Smad protein family. CellSensor SBE-bla HEK 293T cell line (Life Technologies, Carlsbad, CA), responsive to TGF-beta was used to screen Tox21 10K compound library for identification of agonists/antagonists of the Smad signaling pathway. This cell line contains a beta-lactamase reporter gene under control of the Smad binding element (SBE) stably integrated into HEK 293T cells. Also cytotoxicity of the compounds was tested in parallel by measuring the cell viability using CellTiter-Glo assay system in the same wells.
Tox21 Assay Protocol Summary: SBE-bla HEK 293T cells were dispensed at 4,000/well in 5 uL of assay medium into black wall/clear-bottom 1536-well plates using a Multidrop Combi (ThermoFisher Scientific, Waltham, MA) dispenser. After the assay plates were incubated at 37 C and 5% CO2 for an overnight, 23 nL of compounds dissolved in DMSO, positive controls or DMSO only was transferred to the assay plate by a Pintool station (Kalypsys, San Diego, CA). Compound transfer was followed by the addition of 1 uL of 0.25 ng/mL TGF-beta1 or assay buffer using two separate tips of Flying Reagent Dispenser (FRD, Aurora Discovery, San Diego, CA). The assay plates were incubated at 37 C and 5% CO2 for 5 hr. One uL of LiveBLAzer B/G FRET substrate (Life Technologies) was added using a Flying Reagent Dispenser (FRD, Aurora Discovery, San Diego, CA) and the plates were incubated at room temperature for 2 hr. Fluorescence intensity (405 nm excitation, 460 nm and 530 nm emissions) was measured using an Envision plate reader (PerkinElmer, Shelton, CT). For cytotoxicity read, 4 uL of CellTiter-Glo reagent (Promega Corporation, Madison, WI) was added to each well of the assay plates using FRD. After 30 min incubation at room temperature, the luminescence intensity was measured using ViewLux plate reader (PerkinElmer).
On the % scale 0 is the no-effect control and ±100 the full control effect.

Q: Which “viability change, negative = cytotoxic” value does the source give for `Cc1cccc(O)c1N` here?
A: Its value is 8.29% (inactive).

Q: For `C[C@@H](CN(C)C)CN1c2ccccc2Sc2ccccc21`, which “viability change, negative = cytotoxic” value is on record?
A: Its value is -2.19% [at 35.3 µM] (inactive).

Q: For `Cc1ccc2c(Br)cc(Br)c(O)c2n1`, which “viability change, negative = cytotoxic” value is on record?
A: The value was 5.26% [at 35.3 µM] (inactive).

Q: With `O=C(O)c1ccc(OCCCOc2ccc(C(=O)O)cc2)cc1` as the compound, how does the “viability change, negative = cytotoxic” value read?
A: The value was 9.35% [at 35.3 µM] (inactive).

Q: With `Cc1cccc(N(C)C(=S)Oc2ccc3c(c2)CCC3)c1` as the compound, how does the “viability change, negative = cytotoxic” value read?
A: The value was -13.7% [at 35.3 µM] (inactive).

Q: Which “viability change, negative = cytotoxic” value does the source give for `C=C1C[C@@]23CC[C@H]4[C@@](C)(CCC[C@@]4(C)C(=O)O[C@@H]4O[C@H](CO)[C@@H](O)[C@H](O)[C@H]4O)[C@@H]2CC[C@]1(O[C@@H]1O[C@H](CO)[C@@H](O)[C@H](O[C@@H]2O[C@H](CO)[C@@H](O)[C@H](O)[C@H]2O)[C@H]1O[C@@H]1O[C@H](CO)[C@@H](O)[C@H](O)[C@H]1O)C3` here?
A: The value was -0.21% (inactive).

Q: For `OC1(c2ccccc2)CCNCC1`, which “viability change, negative = cytotoxic” value is on record?
A: Its value is 5.97% [at 35.3 µM] (inactive).

Q: Which “viability change, negative = cytotoxic” value does the source give for `C[C@]1(Cn2ccnn2)[C@H](C(=O)O)N2C(=O)C[C@H]2S1(=O)=O` here?
A: The value was 2% [at 35.3 µM] (inactive).

Q: With `CCCCOc1ccc(OCCCN2CCOCC2)cc1` as the compound, how does the “viability change, negative = cytotoxic” value read?
A: The value was -8.11% [at 35.3 µM] (inactive).

Q: For `COC(=O)c1nc(Cl)c(Cl)nc1N`, which “viability change, negative = cytotoxic” value is on record?
A: The value was -3.97% [at 35.3 µM] (inactive).

Q: Which “viability change, negative = cytotoxic” value does the source give for `Clc1cc(Cl)nc(Cl)n1` here?
A: Its value is 10.1% (inactive).

Q: For `C=CCc1ccccc1OCC(O)CNC(C)C` (stereo not given), which “viability change, negative = cytotoxic” value is on record?
A: Its value is 9.34% [at 35.3 µM] (inactive).

Q: Which “viability change, negative = cytotoxic” value does the source give for `O=c1cc(-c2ccccc2)oc2cc(O)cc(O)c12` here?
A: The value was 3.38% (inactive).

Q: For `Cc1ccc(CO)cc1`, which “viability change, negative = cytotoxic” value is on record?
A: The value was 8.17% (inactive).

Q: For `O=C1CCCCCCCCCCOCCCCO1`, which “viability change, negative = cytotoxic” value is on record?
A: The value was -0.589% (inactive).

Q: Which “viability change, negative = cytotoxic” value does the source give for `CC[C@]1(O)C[C@H]2CN(CCc3c([nH]c4ccccc34)[C@@](C(=O)OC)(c3cc4c(cc3OC)N(C=O)[C@H]3[C@@](O)(C(=O)OC)[C@H](OC(C)=O)[C@]5(CC)C=CCN6CC[C@]43[C@@H]65)C2)C1` here?
A: Its value is -3.58% [at 35.3 µM] (inactive).

Q: With `O=C1NCCN1CCO` as the compound, how does the “viability change, negative = cytotoxic” value read?
A: Its value is 8.92% (inactive).

Q: With `CCC(C)(C)OC` as the compound, how does the “viability change, negative = cytotoxic” value read?
A: The value was 12.5% (inactive).

Q: With `OC(CCN1CCCC1)(c1ccccc1)C1CCCCC1` (stereo not given) as the compound, how does the “viability change, negative = cytotoxic” value read?
A: The value was -10.2% [at 35.3 µM] (inactive).

Q: For `CN1CCCC(CC2c3ccccc3Sc3ccccc32)C1` (stereo not given), which “viability change, negative = cytotoxic” value is on record?
A: Its value is -13.5% [at 35.3 µM] (inactive).

Q: Which “viability change, negative = cytotoxic” value does the source give for `O=C(O)C[C@H](NC(=O)OCc1ccccc1)C(=O)O` here?
A: Its value is 3.03% (inactive).

Q: With `Cc1c(C)c2c(c(C)c1OC(=O)CCC(=O)OCCO)CC[C@@](C)(CCC[C@H](C)CCC[C@H](C)CCCC(C)C)O2` as the compound, how does the “viability change, negative = cytotoxic” value read?
A: The value was -5.13% [at 35.3 µM] (inactive).

Q: With `O=c1c(O)c(-c2ccc(O)cc2)oc2cc(O)cc(O)c12` as the compound, how does the “viability change, negative = cytotoxic” value read?
A: Its value is 19% (inactive).

Q: For `Cc1ccco1`, which “viability change, negative = cytotoxic” value is on record?
A: Its value is -1.44% (inactive).

Q: For `CCCCC(CC)CN` (stereo not given), which “viability change, negative = cytotoxic” value is on record?
A: Its value is -14.9% (inactive).

Q: With `c1ccc2c(c1)CCc1ccccc1N2` as the compound, how does the “viability change, negative = cytotoxic” value read?
A: The value was -18.6% [at 35.3 µM] (inactive).

Q: For `CCCCCCCCCCC(=O)O`, which “viability change, negative = cytotoxic” value is on record?
A: Its value is -27.4% (inactive).

Q: Which “viability change, negative = cytotoxic” value does the source give for `C=C1c2cccc(O)c2C(O)=C2C(=O)[C@]3(O)C(O)=C(C(N)=O)C(=O)[C@@H](N(C)C)[C@@H]3[C@@H](O)[C@H]12` here?
A: Its value is 16.1% [at 35.3 µM] (inactive).

Q: With `O=C1c2ccccc2C(=O)c2c(O)c(O)cc(O)c21` as the compound, how does the “viability change, negative = cytotoxic” value read?
A: The value was -14.8% (inactive).

Q: For `CC1(C)O[C@@H]2C[C@H]3[C@@H]4C[C@H](F)C5=CC(=O)C=C[C@]5(C)[C@H]4[C@@H](O)C[C@]3(C)[C@]2(C(=O)CO)O1`, which “viability change, negative = cytotoxic” value is on record?
A: The value was 0.188% [at 35.3 µM] (inactive).

Q: For `CCOC(=O)[C@H](CCc1ccccc1)N[C@@H](C)C(=O)N(CC(=O)O)C1Cc2ccccc2C1`, which “viability change, negative = cytotoxic” value is on record?
A: The value was -3.6% [at 35.3 µM] (inactive).

Q: With `O=C(O)CCC(=O)C(=O)O` as the compound, how does the “viability change, negative = cytotoxic” value read?
A: The value was 0.145% (inactive).

Q: For `CN1C[C@H](C(=O)N[C@]2(C)O[C@@]3(O)[C@@H]4CCCN4C(=O)[C@H](Cc4ccccc4)N3C2=O)C[C@@H]2c3cccc4[nH]cc(c34)C[C@H]21`, which “viability change, negative = cytotoxic” value is on record?
A: The value was 2.12% [at 35.3 µM] (inactive).

Q: For `CC(CO)CO`, which “viability change, negative = cytotoxic” value is on record?
A: The value was 6.96% (inactive).

Q: With `c1ccc2sc(SN(C3CCCCC3)C3CCCCC3)nc2c1` as the compound, how does the “viability change, negative = cytotoxic” value read?
A: The value was -5.34% (inactive).

Q: Which “viability change, negative = cytotoxic” value does the source give for `CC1CC(OC(=O)C(O)c2ccccc2)CC(C)(C)N1C` (stereo not given) here?
A: Its value is 0.906% [at 35.3 µM] (inactive).

Q: For `CC(C)(C)CC(=O)OCC(=O)[C@@]1(O)CC[C@H]2[C@@H]3CCC4=CC(=O)C=C[C@]4(C)[C@H]3[C@@H](O)C[C@@]21C`, which “viability change, negative = cytotoxic” value is on record?
A: The value was -6.37% [at 35.3 µM] (inactive).

Q: Which “viability change, negative = cytotoxic” value does the source give for `O=[N+]([O-])c1ccc(O/N=C/c2cc(Br)c(O)c(Br)c2)c([N+](=O)[O-])c1` here?
A: The value was -12.1% (inactive).

Q: Which “viability change, negative = cytotoxic” value does the source give for `O=C1NC(=O)c2cc([N+](=O)[O-])ccc21` here?
A: Its value is -3.84% (inactive).

Q: With `C/C=C\C/C=C/CCCCCCCCOC(C)=O` as the compound, how does the “viability change, negative = cytotoxic” value read?
A: Its value is 12.5% (inactive).
